Test [1] has as its target Glucocorticoid receptor (Homo sapiens) (UniProt P04150). Kind of test: qHTS assay to identify small molecule antagonists of the glucocorticoid receptor (GR) signaling pathway (AID 720692; active means well fitted inhibition curve with a large enough effect in the signal ratio in the repeat runs, not every such curve was filed as active; the % refers to the signal ratio; further: potency means the concentration at half of the fitted maximal effect). In a few lines:
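GR-bla HeLa cells (beta-lactamase reporter under glucocorticoid response element) were pre-plated 4 h at 37 C, treated with compounds plus 5 nM dexamethasone (final) for 18 h, then read by LiveBLAzer B/G FRET fluorescence after 2 h.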

The nature of test [2]: qHTS assay for identifying genotoxic compounds that show differential cytotoxicity against isogenic chicken DT40 cell lines with known DNA damage response pathways - Rad54/Ku70 mutant cell line (AID 743015). Further: nearly all actives have a fitted effect of over 60% in size. Further: potency means the concentration at half of the fitted maximal effect. For orientation: Quantitative high-throughput screening tests each substance at several concentrations.
Test [3] deals with Androgen receptor (Homo sapiens) (UniProt P10275). Kind of test: qHTS assay to identify small molecule antagonists of the androgen receptor (AR) signaling pathway (AID 743035; active means well fitted inhibition curve with a large enough effect in the signal ratio in the repeat runs, not every such curve was filed as active; the % refers to the signal ratio; further: potency means the concentration at half of the fitted maximal effect). In a few lines: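 HEK293 cells stably carrying a UAS-driven beta-lactamase reporter (AR-UAS-bla GripTite) were plated for 4 h at 37C, then given compound and the agonist R1881 and incubated 16 h. Reporter activity was read by LiveBLAzer B/G FRET fluorescence after 2 h at room temperature.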
Androgen receptor (Homo sapiens), sequence (P10275 whole entry, looked up): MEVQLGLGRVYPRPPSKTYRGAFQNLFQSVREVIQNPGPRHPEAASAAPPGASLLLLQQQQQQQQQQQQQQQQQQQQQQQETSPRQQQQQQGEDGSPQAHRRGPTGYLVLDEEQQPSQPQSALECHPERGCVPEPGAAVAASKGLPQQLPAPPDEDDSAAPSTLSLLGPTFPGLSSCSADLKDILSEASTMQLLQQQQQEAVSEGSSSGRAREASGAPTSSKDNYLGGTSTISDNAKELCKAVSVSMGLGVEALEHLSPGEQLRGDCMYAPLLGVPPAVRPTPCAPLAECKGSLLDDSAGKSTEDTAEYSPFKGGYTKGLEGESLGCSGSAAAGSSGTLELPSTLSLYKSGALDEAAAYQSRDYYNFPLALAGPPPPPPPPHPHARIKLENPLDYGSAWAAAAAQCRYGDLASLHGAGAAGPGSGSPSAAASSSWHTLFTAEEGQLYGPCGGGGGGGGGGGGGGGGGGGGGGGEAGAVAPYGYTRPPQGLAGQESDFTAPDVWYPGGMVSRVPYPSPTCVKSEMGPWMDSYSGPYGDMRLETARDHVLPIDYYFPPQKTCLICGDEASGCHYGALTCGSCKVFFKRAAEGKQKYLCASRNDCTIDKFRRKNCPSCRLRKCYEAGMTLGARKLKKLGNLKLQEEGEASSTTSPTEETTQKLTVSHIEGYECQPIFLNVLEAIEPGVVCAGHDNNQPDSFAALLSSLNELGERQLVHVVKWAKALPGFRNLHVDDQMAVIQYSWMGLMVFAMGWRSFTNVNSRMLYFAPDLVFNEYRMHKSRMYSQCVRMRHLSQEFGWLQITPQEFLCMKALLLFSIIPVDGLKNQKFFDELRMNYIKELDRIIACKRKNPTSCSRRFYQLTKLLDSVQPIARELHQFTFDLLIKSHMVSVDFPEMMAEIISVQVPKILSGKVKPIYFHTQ

Test [4] has the same target. The test can be described thus: qHTS assay to identify small molecule agonists of the androgen receptor (AR) signaling pathway (AID 743036; active means well fitted activation curve with a large enough effect in the signal ratio in the repeat runs, with a control signal flat, not every such curve was filed as active; the % refers to the signal ratio; further: potency means the concentration at half of the fitted maximal effect). Put shortly: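 Fluorescence from a beta-lactamase FRET substrate served as read-out in AR-UAS-bla GripTite HEK293 cells. Cells were treated with DMSO-dissolved compounds for 16 h at 37C, then with LiveBLAzer B/G substrate for 2 h at room temperature.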

Test [5] has the same target. The test can be described thus: qHTS assay to identify small molecule agonists of the androgen receptor (AR) signaling pathway using the MDA cell line (AID 743040; further: nearly all actives have a fitted effect of over 20% in size; further: potency means the concentration at half of the fitted maximal effect). In a few lines: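 After a 5 h incubation at 37C and 0% CO2, MDA-kb2 reporter cells were dosed with compounds in DMSO and kept 16 h under the same conditions. Luciferase activity was then read as luminescence with ONE-Glo.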

The target is the same in test [6]. Kind of test: qHTS assay to identify small molecule antagonists of the androgen receptor (AR) signaling pathway using the MDA cell line (AID 743042; further: nearly all actives have a fitted effect of over 55% in size; further: potency means the concentration at half of the fitted maximal effect). Put shortly:
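Antagonist mode: compounds plus R1881 agonist added to MDA-kb2 AR-luc cells, incubated 16 h at 37C. Luciferase reporter luminescence quantified, with multiplexed CellTiter-Fluor readout for cell viability.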

For test [7], the target named is Estrogen receptor (Homo sapiens) (UniProt P03372). Kind of test: qHTS assay to identify small molecule antagonists of the estrogen receptor alpha (ER-alpha) signaling pathway (AID 743069; active means well fitted curve in the direction sought with a large enough effect in the signal ratio in the repeat runs, not every such curve was filed as active; the % refers to the signal ratio). In a few lines: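 Compound effects are measured against 17beta-estradiol stimulation in HEK293 cells with a UAS-controlled beta-lactamase reporter for ER-alpha. Exposure lasts 18 hr at 37C; LiveBLAzer B/G FRET substrate follows for 2 hr at room temperature.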
Estrogen receptor (Homo sapiens), sequence (P03372 whole entry, looked up): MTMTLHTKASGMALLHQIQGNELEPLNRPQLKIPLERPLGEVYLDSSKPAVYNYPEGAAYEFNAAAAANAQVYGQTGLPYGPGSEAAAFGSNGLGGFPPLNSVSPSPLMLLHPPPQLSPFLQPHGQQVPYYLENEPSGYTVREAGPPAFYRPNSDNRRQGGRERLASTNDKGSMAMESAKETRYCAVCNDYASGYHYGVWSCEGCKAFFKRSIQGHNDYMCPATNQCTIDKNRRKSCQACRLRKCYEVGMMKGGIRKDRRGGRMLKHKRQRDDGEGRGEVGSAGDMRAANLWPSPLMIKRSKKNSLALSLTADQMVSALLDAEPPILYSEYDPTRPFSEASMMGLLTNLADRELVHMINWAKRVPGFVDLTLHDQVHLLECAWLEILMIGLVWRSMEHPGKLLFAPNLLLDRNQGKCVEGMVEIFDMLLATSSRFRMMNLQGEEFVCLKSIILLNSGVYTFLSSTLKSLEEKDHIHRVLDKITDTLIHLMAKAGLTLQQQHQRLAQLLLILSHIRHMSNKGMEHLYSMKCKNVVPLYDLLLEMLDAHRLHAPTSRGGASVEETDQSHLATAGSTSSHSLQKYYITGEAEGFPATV

The nature of test [8]: qHTS assay for small molecule disruptors of the mitochondrial membrane potential (AID 720635). Further: potency means the concentration at half of the fitted maximal effect. In a few lines: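 Mitochondrial membrane potential tracked with Mito-MPS dye, red aggregates (ex 540/em 590 nm) against green monomers (ex 490/em 535 nm). Compound treatment 1 hr at 37C, dye 30 min in HepG2.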

Unmarked numbers belong to inactive results. Inconclusive results are not listed. Calls of active or inactive are those of the source. Unless noted, the call rests on the fitted dose curve; in most records, active means well fitted curve in the direction sought with a large enough effect in the repeat runs; inconclusive means weak or mixed curves; inactive means no such curve, though single readings can be large; an effect the other way counts as inactive or inconclusive.

This note sets out measurements from PubChem BioAssay (Tox21).

Glucocorticoid receptor (Homo sapiens), sequence (P04150 whole entry, looked up): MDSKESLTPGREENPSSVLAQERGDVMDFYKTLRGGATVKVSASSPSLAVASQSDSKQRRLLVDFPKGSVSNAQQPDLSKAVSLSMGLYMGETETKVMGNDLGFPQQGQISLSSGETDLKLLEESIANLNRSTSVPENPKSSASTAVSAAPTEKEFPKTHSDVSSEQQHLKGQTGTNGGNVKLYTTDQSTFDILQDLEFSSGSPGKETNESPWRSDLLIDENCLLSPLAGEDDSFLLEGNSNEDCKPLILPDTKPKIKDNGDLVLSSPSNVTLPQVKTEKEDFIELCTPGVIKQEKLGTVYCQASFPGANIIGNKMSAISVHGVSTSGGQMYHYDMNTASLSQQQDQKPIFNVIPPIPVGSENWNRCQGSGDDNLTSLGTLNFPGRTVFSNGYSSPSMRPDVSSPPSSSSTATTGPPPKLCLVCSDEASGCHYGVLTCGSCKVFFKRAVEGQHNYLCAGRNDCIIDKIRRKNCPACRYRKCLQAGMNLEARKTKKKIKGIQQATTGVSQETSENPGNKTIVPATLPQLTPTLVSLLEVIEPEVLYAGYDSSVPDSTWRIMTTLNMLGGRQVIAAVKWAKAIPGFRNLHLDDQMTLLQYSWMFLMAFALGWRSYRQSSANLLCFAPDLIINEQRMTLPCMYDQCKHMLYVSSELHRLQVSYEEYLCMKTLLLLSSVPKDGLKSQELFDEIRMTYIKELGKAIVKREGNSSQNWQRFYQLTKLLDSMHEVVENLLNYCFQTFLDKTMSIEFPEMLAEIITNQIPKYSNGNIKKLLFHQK

As to `C[N+]1(C)CCCCC1COC(=O)C(O)(c1ccccc1)c1ccccc1` (configuration not stated), the Potency result in test [1], in test [2], in test [3], in test [4], in test [5] and in test [6] was “inactive” throughout.

For the compound `NC1=NC(=O)N2CC12` (configuration not stated), the Potency result in test [2] is “inactive”.

`O=C1CCO1`: the Potency result in test [1], in test [3], in test [4], in test [5], in test [6] and in test [7] was “inactive” each time.

Turning to `CN1[C@H]2CC[C@@H]1[C@@H](C(=O)O)[C@@H](OC(=O)c1ccccc1)C2`, the Potency result in test [2] and in test [7] was “inactive” in each case.

`CC(=O)[C@H]1CC[C@H]2[C@@H]3CC[C@@H]4C[C@H](O)CC[C@]4(C)[C@H]3CC[C@]12C`: the Potency result in test [2] was “inactive”.

Turning to `CCON=O`, the Potency entry in test [1], in test [2] and in test [7] was “inactive” in each case.

On to `S=C(S)N1CCNCC1`, for which the Potency result in test [8] and in test [1] was “inactive” each time.

For the compound `CN1CCCC(=C(c2cccs2)c2cccs2)C1`, the Potency result in test [3], in test [4], in test [5], in test [6] and in test [7] was “inactive” throughout.

For `C[N+]1(C)[C@@H]2CC[C@H]1CC(OC(=O)c1c[nH]c3ccccc13)C2` (some centres not stated), the Potency result in test [8], in test [2], in test [3], in test [5], in test [6] and in test [7] was “inactive” each time.

As to `O=C(CS(=O)C(c1ccccc1)c1ccccc1)NO` (configuration not stated), the Potency result in test [8], in test [2] and in test [7] was “inactive” in each case.

As for `CNC(C)C(O)c1ccc(O)cc1` (configuration not stated), the Potency result in test [8] and in test [2] was “inactive” in each case.

For the compound `OC(c1ccccc1)(c1ccccc1)C1CN2CCC1CC2` (configuration not stated), the Potency entry in test [1], in test [3], in test [6] and in test [7] was “inactive” in each case. Further, the Potency in test [5] is 26.6 µM (active).

Turning to `C[C@H]1CC[C@]2(NC1)O[C@H]1C[C@H]3[C@@H]4CC[C@H]5C[C@@H](O[C@@H]6O[C@H](CO)[C@H](O[C@@H]7O[C@H](CO)[C@@H](O)[C@H](O[C@@H]8OC[C@@H](O)[C@H](O)[C@H]8O)[C@H]7O[C@@H]7O[C@H](CO)[C@@H](O)[C@H](O)[C@H]7O)[C@H](O)[C@H]6O)CC[C@]5(C)[C@H]4CC[C@]3(C)[C@H]1[C@@H]2C`, the results for the Potency in test [8] and in test [6] were 1.97 µM (active) and 5.96 µM (active), respectively. The Potency entry in test [5] is “inactive”.

Consider `C[C@]12CC[C@H]3[C@@H](CCC4=C(Cl)C(=O)CC[C@@]43C)[C@@H]1CC[C@@H]2O`, for which the Potency in test [2] is 23.7 µM (active); in test [4] it was 0.003 µM (active); in test [5] it was 0.0019 µM (active). The Potency result in test [3] and in test [6] was “inactive” in each case.

Consider `O=c1[nH]cc(N(CCCl)CCCl)c(=O)[nH]1`, for which the Potency entry in test [7] was “inactive”.

With `CCNC(C)Cc1cccc(C(F)(F)F)c1` (configuration not stated), the Potency entry in test [1] and in test [7] was “inactive” in each case.

In the case of `CC(N)Cc1ccc(O)cc1` (configuration not stated), the Potency entry in test [1] and in test [7] was “inactive” in each case.

As for `C[N+]1([O-])[C@@H]2CC[C@H]1CC(OC(=O)C(CO)c1ccccc1)C2` (some centres not stated), the Potency entry in test [1], in test [2] and in test [7] was “inactive” in each case.

Turning to `C=CCN1CC[C@]23c4c5ccc(O)c4O[C@H]2[C@@H](O)C=C[C@H]3[C@H]1C5`, the Potency result in test [2], in test [3], in test [4], in test [5] and in test [6] was “inactive” each time.

For `OC[C@@H](O)[C@H]1O[C@@H]2O[C@@H](C(Cl)(Cl)Cl)O[C@@H]2[C@H]1O`, the Potency entry in test [8], in test [1], in test [2] and in test [7] was “inactive” each time.

Turning to `N#CC1(N2CCCCC2)CCCCC1`, the Potency result in test [1] and in test [7] was “inactive” each time.

For the compound `CNC(=O)Oc1ccccc1C(=O)Nc1ccccc1`, the Potency result in test [1], in test [5], in test [6] and in test [7] was “inactive” each time.

With `CCCC(C)(COC(N)=O)COC(=O)NC1CC1` (configuration not stated), the Potency result in test [1], in test [2] and in test [7] was “inactive” each time.

With `C/C(=C\c1csc(C)n1)[C@@H]1C[C@@H]2O[C@]2(C)CCC[C@H](C)[C@H](O)[C@@H](C)C(=O)C(C)(C)[C@@H](O)CC(=O)O1`, the Potency in test [3] was 0.0239 µM (active). Moreover, the Potency result in test [5], in test [6] and in test [7] was “inactive” in each case.

For `NCC[C@H](O)C(=O)N[C@@H]1C[C@H](N)[C@@H](O[C@H]2O[C@H](CN)[C@@H](O)[C@H](O)[C@H]2N)[C@H](O[C@@H]2O[C@H](CO)[C@@H](O)[C@H]2O)[C@H]1O`, the Potency result in test [2], in test [5] and in test [6] was “inactive” each time.

`C=CC[C@]1(O)CC[C@H]2[C@@H]3CCC4=CCCC[C@@H]4[C@H]3CC[C@@]21C`: the Potency in test [8] is 9.44 µM (active); in test [1], 7.56 µM (active). The Potency entry in test [2] is “inactive”.

For the compound `O=C(OCCN1CCCCC1)C(O)(c1ccccc1)c1ccccc1`, the Potency result in test [2] and in test [7] was “inactive” throughout.

As for `O[C@H]1[C@H]2[C@H](O)CCCN2C[C@H]1O`, the Potency entry in test [8], in test [1], in test [2] and in test [7] was “inactive” in each case.
